Measurements reported in PubChem BioAssay (Tox21).
“And” between values parts separate entries of the source, which are not always exact repeats. Equal values may be shown once. Results filed as inconclusive are left out. The source made the active and inactive calls. Unless noted, the call rests on the fitted dose curve; in most records, active means well fitted curve in the direction sought with a large enough effect in the repeat runs; inconclusive means weak or mixed curves; inactive means no such curve, though single readings can be large; an effect the other way counts as inactive or inconclusive.

Legend:
[1] = molecular target: Progesterone receptor (Homo sapiens) (UniProt P06401); experiment: qHTS assay to identify small molecule agonists of the progesterone receptor (PR) signaling pathway (AID 1346784; calls by dose curve; further: nearly all actives have a fitted effect of over 30% in size)
Progesterone receptor (Homo sapiens), sequence (P06401 whole entry, looked up): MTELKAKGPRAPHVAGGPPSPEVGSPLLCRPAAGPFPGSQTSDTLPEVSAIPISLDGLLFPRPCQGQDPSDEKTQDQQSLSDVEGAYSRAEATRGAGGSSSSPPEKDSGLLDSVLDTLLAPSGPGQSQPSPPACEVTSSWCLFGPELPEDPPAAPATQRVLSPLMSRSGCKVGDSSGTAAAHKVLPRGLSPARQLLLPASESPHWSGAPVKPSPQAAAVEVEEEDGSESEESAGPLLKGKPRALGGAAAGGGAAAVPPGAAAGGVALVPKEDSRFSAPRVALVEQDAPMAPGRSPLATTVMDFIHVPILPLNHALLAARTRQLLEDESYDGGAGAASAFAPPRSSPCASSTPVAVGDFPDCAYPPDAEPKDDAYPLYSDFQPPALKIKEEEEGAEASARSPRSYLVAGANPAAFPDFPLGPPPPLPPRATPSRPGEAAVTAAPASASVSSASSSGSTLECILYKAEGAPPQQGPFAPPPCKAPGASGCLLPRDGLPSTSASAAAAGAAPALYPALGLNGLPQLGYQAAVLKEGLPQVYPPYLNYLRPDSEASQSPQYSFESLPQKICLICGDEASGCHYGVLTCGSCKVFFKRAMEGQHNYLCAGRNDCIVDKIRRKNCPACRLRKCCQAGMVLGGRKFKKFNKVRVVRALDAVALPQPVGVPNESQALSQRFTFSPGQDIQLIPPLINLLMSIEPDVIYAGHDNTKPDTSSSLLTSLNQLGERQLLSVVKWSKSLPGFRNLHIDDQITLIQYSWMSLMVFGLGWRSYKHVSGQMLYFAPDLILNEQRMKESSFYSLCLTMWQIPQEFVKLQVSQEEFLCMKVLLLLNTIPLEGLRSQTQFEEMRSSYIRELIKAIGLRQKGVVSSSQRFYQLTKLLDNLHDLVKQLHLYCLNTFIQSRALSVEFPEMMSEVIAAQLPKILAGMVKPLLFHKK
Outline: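 PR-UAS-bla HEK 293T cells carrying a UAS-driven beta-lactamase reporter were seeded in medium with 2% charcoal-stripped FBS, preincubated 6 hr at 37C, then exposed to compounds in DMSO for 16 hr; agonism was read by LiveBLAzer B/G FRET fluorescence.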

[2] = molecular target: Progesterone receptor (Homo sapiens) (UniProt P06401); experiment: qHTS assay to identify small molecule antagonists of the progesterone receptor (PR) signaling pathway (AID 1346795; active means well fitted inhibition curve with a large enough effect in the signal ratio in the repeat runs, not every such curve was filed as active; the % refers to the signal ratio; further: potency means the concentration at half of the fitted maximal effect)
Outline: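 PR-UAS-bla HEK293T cells carrying a UAS-driven beta-lactamase reporter were plated in medium with 2% charcoal-stripped FBS and rested 6 hr at 37C. Compounds were added with 1 nM R5020 (final) for 16 hr, then FRET substrate loaded 2 hr at room temperature.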

[3] = qHTS assay to identify small molecule antagonists of the progesterone receptor (PR) signaling pathway - cell viability counter screen (AID 1346798); further: series mostly up to about 92 µM; nearly all actives have a fitted effect of over 50% in size
Outline: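 PR-UAS-bla HEK293T cells in medium with 2% charcoal-stripped FBS were treated with compounds plus R5020 for 16 hr at 37C. Cell viability was then read by CellTiter-Glo luminescence after 30 min at room temperature in the same wells.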

[4] = qHTS assay to identify small molecule agonists of the progesterone receptor (PR) signaling pathway - cell viability counter screen (AID 1346799; calls by dose curve; further: nearly all actives have a fitted effect of over 45% in size)
Outline: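 PR-UAS-bla HEK293T cells, 3,000 per well in medium with 2% charcoal-stripped FBS, were preincubated 6 hr at 37C, then exposed to compounds for 16 hr; viability was read as CellTiter-Glo luminescence after 30 min at room temperature.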

[5] = qHTS assay to identify small molecule antagonists of the TGF-beta/Smad signaling pathway - cell viability counter screen (AID 1346824); further: nearly all actives have a fitted effect of over 50% in size
Outline: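 SBE-bla HEK 293T cells were plated overnight at 37 C, then given compounds in DMSO plus TGF-beta1 (added as 0.25 ng/mL solution) for 5 hr. After the bla read, CellTiter-Glo was added to the same wells and luminescence read after 30 min at room temperature.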

[6] = qHTS assay to identify small molecule agonists of the TGF-beta/Smad signaling pathway - cell viability counter screen (AID 1346829); further: top concentration of the series differs between compounds; nearly all actives have a fitted effect of over 45% in size
Outline: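 Luminescence from CellTiter-Glo, read after a 30 min room-temperature incubation, gives cell viability of SBE-bla HEK 293T cells treated 5 hr with compounds at 37 C.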

[7] = qHTS assay to identify small molecule agonists of the TGF-beta/Smad signaling pathway (AID 1346859; active means well fitted activation curve with a large enough effect in the signal ratio in the repeat runs, not every such curve was filed as active; the % refers to the signal ratio; further: series mostly up to about 77 µM)
Outline: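 HEK 293T cells stably carrying a beta-lactamase reporter driven by the Smad binding element were seeded overnight, exposed to DMSO-dissolved compounds for 5 hr at 37 C, 5% CO2, then loaded with FRET substrate for 2 hr at room temperature.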

[8] = molecular target: Thyrotropin-releasing hormone receptor (Homo sapiens) (UniProt P34981); experiment: qHTS assay to identify small molecule antagonists of the thyrotropin-releasing hormone receptor (TRHR) signaling pathway (AID 1346877; active means well fitted inhibition curve with a large enough effect in the repeat runs, not every such curve was filed as active; further: series mostly up to about 51 µM)
Thyrotropin-releasing hormone receptor (Homo sapiens), sequence (P34981 whole entry, looked up): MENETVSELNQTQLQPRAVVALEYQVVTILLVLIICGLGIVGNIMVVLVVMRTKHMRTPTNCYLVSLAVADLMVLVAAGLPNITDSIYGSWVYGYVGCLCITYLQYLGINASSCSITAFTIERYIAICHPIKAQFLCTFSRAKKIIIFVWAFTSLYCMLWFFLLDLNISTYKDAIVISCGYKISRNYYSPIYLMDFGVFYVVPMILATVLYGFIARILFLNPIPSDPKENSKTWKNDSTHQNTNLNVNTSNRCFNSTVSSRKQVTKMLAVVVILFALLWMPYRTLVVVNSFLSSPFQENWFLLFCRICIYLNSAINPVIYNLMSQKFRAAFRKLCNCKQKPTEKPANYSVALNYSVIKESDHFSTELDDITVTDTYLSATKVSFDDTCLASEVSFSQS
Outline: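 HEK293/TRHR cells, 18 h, 37 °C; Ca2+ dye 2 h; cpd 5 min RT; TRH 1 nM final; fluorescence read 3 min, 1 s intervals; 15 concs, triplicate.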

[9] = molecular target: Thyrotropin-releasing hormone receptor (Homo sapiens) (UniProt P34981); experiment: qHTS assay to identify small molecule agonists of the thyrotropin-releasing hormone receptor (TRHR) signaling pathway (AID 1346891; calls by dose curve; further: series mostly up to about 58 µM)
Outline: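 TRHR-expressing HEK293 cells were plated 18 h at 37 °C/5% CO2, loaded with calcium dye 2 h at 37 °C, then given compound in DMSO; fluorescence was read kinetically for 3 min at 1 s intervals.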

[10] = Human pregnane X receptor (PXR) small molecule agonists, qHTS cell viability counter screen (AID 1346977); further: nearly all actives have a fitted effect of over 50% in size; further: potency means the concentration at half of the fitted maximal effect
Outline: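 PXR-Luc HepG2 cells in medium with 5% charcoal-stripped FBS were pre-incubated 5hr, then exposed to compounds for 24hr at 37C. Viability was read in the same wells by CellTiter-Fluor fluorescence, reagent added after 23hr with a 1hr incubation.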

[11] = Caspase-3/7 induction in HepG2 cells by small molecules, qHTS assay (AID 1346978); further: nearly all actives have a fitted effect of over 15% in size
Outline: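 Wild-type HepG2 cells (2,000/well) were settled 5 h at 37 C, 5% CO2, then exposed to compounds in DMSO for 17 h. Caspase-3/7 activity was read by luminescence 30 min after adding Caspase-Glo 3/7 reagent at room temperature.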

[12] = Caspase-3/7 induction in CHO-K1 cells by small molecules, qHTS cell viability counter screen (AID 1346979); further: nearly all actives have a fitted effect of over 35% in size; further: potency means the concentration at half of the fitted maximal effect
Outline: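 Wild-type CHO-K1 cells were seeded at 1,500 per well, rested 5hr at 37 C, then exposed to compounds in DMSO. After 16hr, CellTiter-Fluor reagent was added and fluorescence read 1hr later as the viability measure.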

[13] = Caspase-3/7 induction in CHO-K1 cells by small molecules, qHTS assay (AID 1346980); further: nearly all actives have a fitted effect of over 15% in size
Outline: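 Wild-type cells were seeded at 1,500 per well and settled 5 hr at 37 C, 5% CO2, then exposed to DMSO-dissolved compounds for 17 hr. Caspase-Glo 3/7 reagent was added, and luminescence was read after 30min at room temperature.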

[14] = Caspase-3/7 induction in HepG2 cells by small molecules, qHTS cell viability counter screen (AID 1346981); further: series mostly up to about 92 µM; nearly all actives have a fitted effect of over 30% in size
Outline: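 Fluorescence read-out of live-cell protease activity (CellTiter-Fluor) after 1 hr with reagent. This was measured in the same wells as the caspase-3/7 luminescence, on HepG2 cells exposed to DMSO-dissolved compounds for 16 hr at 37 C.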

[15] = molecular target: Nuclear receptor subfamily 1 group I member 2 (Homo sapiens) (UniProt O75469); experiment: Human pregnane X receptor (PXR) small molecule agonists, qHTS assay (AID 1346982); further: nearly all actives have a fitted effect of over 35% in size; further: potency means the concentration at half of the fitted maximal effect
Nuclear receptor subfamily 1 group I member 2 (Homo sapiens), sequence (O75469 whole entry, looked up): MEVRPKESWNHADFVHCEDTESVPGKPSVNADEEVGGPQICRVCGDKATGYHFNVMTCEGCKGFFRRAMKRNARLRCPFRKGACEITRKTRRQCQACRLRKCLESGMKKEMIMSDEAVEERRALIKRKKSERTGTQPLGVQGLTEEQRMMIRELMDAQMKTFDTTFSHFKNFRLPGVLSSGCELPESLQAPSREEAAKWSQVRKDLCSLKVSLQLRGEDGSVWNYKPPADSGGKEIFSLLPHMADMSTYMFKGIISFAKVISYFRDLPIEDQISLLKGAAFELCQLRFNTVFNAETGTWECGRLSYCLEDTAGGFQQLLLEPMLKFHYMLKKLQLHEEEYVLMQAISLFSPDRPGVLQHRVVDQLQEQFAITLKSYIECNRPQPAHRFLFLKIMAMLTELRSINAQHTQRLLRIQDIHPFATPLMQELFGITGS
Outline: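 HepG2 PXR-Luc reporter line, 5% charcoal-stripped FBS; 5 hr pre-incubation, compound (DMSO) 24 hr at 37 C/5% CO2; ONE-Glo 30 min RT; luminescence read-out.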

[16] = molecular target: Cytochrome P450 2D6 (Homo sapiens) (UniProt P10635); experiment: Cytochrome P450 Family 2 Subfamily D Member 6 (CYP2D6) small molecule antagonists: luciferase reporter qHTS assay (AID 1671196); further: nearly all actives have a fitted effect of over 50% in size; further: potency means the concentration at half of the fitted maximal effect
Cytochrome P450 2D6 (Homo sapiens), sequence (P10635 whole entry, looked up): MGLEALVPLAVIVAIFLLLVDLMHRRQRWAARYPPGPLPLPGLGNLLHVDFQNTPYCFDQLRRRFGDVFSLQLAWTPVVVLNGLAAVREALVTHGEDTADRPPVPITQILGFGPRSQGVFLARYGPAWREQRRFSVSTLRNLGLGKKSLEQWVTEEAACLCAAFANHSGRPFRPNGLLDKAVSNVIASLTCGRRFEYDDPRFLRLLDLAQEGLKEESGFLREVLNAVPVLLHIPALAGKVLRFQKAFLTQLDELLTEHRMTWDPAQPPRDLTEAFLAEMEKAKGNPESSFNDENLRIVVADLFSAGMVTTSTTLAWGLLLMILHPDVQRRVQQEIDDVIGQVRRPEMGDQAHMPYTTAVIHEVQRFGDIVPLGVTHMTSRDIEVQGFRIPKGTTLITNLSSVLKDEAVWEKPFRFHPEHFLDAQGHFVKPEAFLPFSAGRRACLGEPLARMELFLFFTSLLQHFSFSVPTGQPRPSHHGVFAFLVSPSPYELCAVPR
Outline: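 Luminogenic proluciferin substrate, CYP2D6 enzyme; 10 min RT preincubation with compound, NADPH regeneration system added, 1 h RT. Stop/detection reagent, 20 min RT, luminescence read (RLU). Signal proportional to CYP activity.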

[17] = molecular target: Cytochrome P450 2C19 (Homo sapiens) (UniProt P33261); experiment: Cytochrome P450 Family 2 Subfamily C Member 19 (CYP2C19) small molecule antagonists: luciferase reporter qHTS assay (AID 1671197); further: nearly all actives have a fitted effect of over 65% in size; further: potency means the concentration at half of the fitted maximal effect
Cytochrome P450 2C19 (Homo sapiens), sequence (P33261 whole entry, looked up): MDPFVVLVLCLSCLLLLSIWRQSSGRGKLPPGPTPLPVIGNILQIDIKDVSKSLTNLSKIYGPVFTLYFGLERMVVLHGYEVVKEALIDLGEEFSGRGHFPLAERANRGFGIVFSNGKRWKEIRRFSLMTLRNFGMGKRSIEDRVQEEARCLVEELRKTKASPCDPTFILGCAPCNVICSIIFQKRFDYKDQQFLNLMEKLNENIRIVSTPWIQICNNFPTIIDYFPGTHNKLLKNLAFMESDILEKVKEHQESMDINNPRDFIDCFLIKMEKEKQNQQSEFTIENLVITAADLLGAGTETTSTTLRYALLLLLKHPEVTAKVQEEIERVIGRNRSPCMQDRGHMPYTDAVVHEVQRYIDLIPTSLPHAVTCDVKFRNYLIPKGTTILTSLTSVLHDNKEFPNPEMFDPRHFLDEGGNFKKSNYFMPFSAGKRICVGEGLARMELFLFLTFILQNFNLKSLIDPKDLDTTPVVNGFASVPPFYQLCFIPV
Outline: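 CYP2C19 P450-Glo, 1536-well qHTS. Cpd + enzyme/proluciferin substrate 10 min RT; + NADPH regen, 37C 1 h; stop with luciferin detection reagent, 20 min RT, luminescence (RLU). Pos ctrl ketoconazole.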

[18] = molecular target: Nuclear receptor subfamily 1 group I member 2 (Homo sapiens) (UniProt O75469); experiment: CYP3A4 induction through human pregnane X receptor (PXR) by small molecules, qHTS assay (AID 1346984); further: nearly all actives have a fitted effect of over 40% in size
Outline: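 HepG2-derived DPX-2 line carrying PXR plus a CYP3A4-promoter luciferase reporter; cells plated 5 hr, compound-exposed 24 hr at 37C. CYP3A4 activity probed with 3uM (final) Luciferin-IPA for 3hr, then luciferase read after One-Glo.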

[19] = molecular target: Nuclear receptor subfamily 1 group I member 2 (Homo sapiens) (UniProt O75469); experiment: Human pregnane X receptor (PXR) activation by small molecules, qHTS assay (AID 1346985); further: nearly all actives have a fitted effect of over 40% in size
Outline: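 DPX-2 cells (HepG2 co-transfected with a PXR response element and a CYP3A4-promoter luciferase construct) were seeded at 2,000 per well, rested 5 hr at 37C, then exposed to DMSO-dissolved compounds for 24 hr. Activation was read as luciferase luminescence.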

Measured: Potency

COC(=O)c1ccccc1OC
not listed: [18] | [19]
inactive: all other assays above

O=C(Nc1ccc2c(O)c(N=Nc3ccc(N=Nc4ccc(S(=O)(=O)O)cc4)cc3)c(S(=O)(=O)O)cc2c1)c1ccccc1
active: [10] 8.63 µM | [12] 15.4 µM | [16] 35.6 µM
not listed: [14] | [17] | [18] | [19]
inactive: all other assays above

O=C(O)c1ccc2cc(C(=O)O)ccc2c1
active: [17] 32 µM
not listed: [18] | [19]
inactive: all other assays above

CCc1cccc(CC)c1NC(=O)CN(CC(=O)O)CC(=O)O
inactive: all assays above

C#Cc1ccc(-c2ccccc2F)cc1
not listed: [12] | [17] | [18] | [19]
inactive: all other assays above

CCOC(=O)NNc1ccc(N(CC)CC(C)O)nn1 (stereo not given)
not listed: [17] | [18] | [19]
inactive: all other assays above

OCC(F)(F)F
active: [17] 74.8 µM
not listed: [12] | [18] | [19]
inactive: all other assays above

CCCc1ccc(OCC(=O)N2CCN(C(=O)COc3ccc(CCC)cc3OC)CC2)c(OC)c1
active: [15] 4.22 µM | [17] 3.47 µM
not listed: [12] | [18] | [19]
inactive: all other assays above

Clc1sc(Cl)c(Cl)c1Cl
not listed: [18] | [19]
inactive: all other assays above

Oc1c(I)cc(Cl)c2cccnc12
active: [2] 6.84 µM and 7.5 µM | [12] 27.3 µM and 29.8 µM | [15] 24.3 µM and 23.7 µM
not listed: [16] | [17] | [18] | [19]
inactive: all other assays above

CCCCCCCCCCOC(=O)c1ccccc1C(=O)OCCCCCCCC
not listed: [18] | [19]
inactive: all other assays above

COc1cc(C)ccc1O
active: [17] 56.4 µM
not listed: [14] | [18] | [19]
inactive: all other assays above

c1ccsc1
not listed: [14] | [18] | [19]
inactive: all other assays above

O=C1C(c2[nH]c3ccc(S(=O)(=O)O)cc3c2O)=Nc2ccc(S(=O)(=O)O)cc21
active: [16] 63.3 µM | [17] 79.6 µM
not listed: [18] | [19]
inactive: all other assays above

CCCCOC(=O)CO
not listed: [14] | [18] | [19]
inactive: all other assays above
